Only some compounds are listed: those with a hit (about 2.2% of all), similar ones and a draw of the others.
TrxR1 substrate = qHTS Assay for Substrates of Mammalian Selenoprotein Thioredoxin Reductase 1 (TrxR1): qHTS; AID 588456, 2011; Potency, µM (series often up to 114 µM); Thioredoxin reductase 1, cytoplasmic (Rattus norvegicus), O89049; 390,000 tested, 0.01% active; purified TrxR1 substrate turnover, NADPH consumption readout; note: nearly all actives have a fitted effect of over 50% in size
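Rat TrxR1, dispensed at 90 nM, was prereduced with 400 uM NADPH (final) for 5 min at ~22 deg C, then incubated with compound 15 min before 400 uM selenite. A first-read NADPH fluorescence drop versus no-compound background flagged substrates.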
mIDH1 inhibitor = qHTS for Inhibitors of mutant isocitrate dehydrogenase 1 (IDH1): qHTS. Isocitrate dehydrogenase [NADP] cytoplasmic (Homo sapiens), O75874. IDH1-R132H enzyme, NADPH consumption, diaphorase/resazurin fluorescence. Potency, µM (series often up to 76.6 µM), usual class: inhibitors. 390,000 tested, 0.093% active. AID 602179, 2012; note: nearly all actives have a fitted effect of over 65% in size
Target sequence (O75874 whole entry R132H, stated change not applied): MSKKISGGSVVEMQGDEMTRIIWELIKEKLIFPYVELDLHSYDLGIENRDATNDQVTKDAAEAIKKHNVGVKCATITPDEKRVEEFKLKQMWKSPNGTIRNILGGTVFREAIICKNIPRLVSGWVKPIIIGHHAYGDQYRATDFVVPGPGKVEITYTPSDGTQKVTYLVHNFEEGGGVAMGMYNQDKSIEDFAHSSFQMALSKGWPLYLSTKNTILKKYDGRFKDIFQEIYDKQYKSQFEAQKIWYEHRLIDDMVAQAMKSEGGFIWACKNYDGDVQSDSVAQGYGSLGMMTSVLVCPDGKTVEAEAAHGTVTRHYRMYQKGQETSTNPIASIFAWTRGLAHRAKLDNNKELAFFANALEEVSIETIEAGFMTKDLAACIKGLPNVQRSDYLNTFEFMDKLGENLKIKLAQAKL
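IDH1-R132H (0.5 ug/mL dispensed) in pH 7.5 Tris buffer was preincubated 30 min with compound, then given a substrate mix of 0.016 mM NADPH and 2 mM alpha-KG for 80 min at room temperature; remaining NADPH was read by diaphorase/resazurin fluorescence.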
Giardia killer = Small Molecules that selectively kill Giardia lamblia: qHTS | Giardia lamblia trophozoite viability | activity change, % at 7.66 µM, hits read low | 340,000 tested, 0.15% active; in the data active = activity change below about -80%; inconclusive = between about -30% and that limit;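 note: parasites exposed to compound for two days anaerobically before the ATP read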
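Luminescence from cellular ATP indicates surviving trophozoites (100 cells/well) following 48 hrs anaerobic compound treatment at 37 deg C; signal develops 15-30 min at room temperature.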
IL2 activator = qHTS of IL-2 Activators; IL-2 activation reporter assay, cell-based qHTS; stimulated with anti-CD3/CD4/CD28 beads; in transgenic mouse T cells; AID 652025, 2013; activation, % (series mostly up to about 46 µM); 360,000 tested, 0.065% active; in the data active = activation above about 50%; inconclusive = mostly about 30% to 49%
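Using fluorescent plate cytometry, EGFP and DsRed are detected in transgenic mouse T cells stimulated 18 h at 37 degrees C with antibody-coated beads after 60 min compound pretreatment.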
rTrxR1 inhibitor = qHTS Assay for Inhibitors of Mammalian Selenoprotein Thioredoxin Reductase 1 (TrxR1): qHTS; Thioredoxin reductase 1, cytoplasmic (Rattus norvegicus), O89049; recombinant rTrxR1, NADPH fluorescence consumption, selenite substrate; Potency, µM (titrated, usually from 114 µM), actives largely listed as inhibitors; 390,000 tested, 1% active; AID 588453, 2011; note: nearly all actives have a fitted effect of over 65% in size
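Rat TrxR1 (90 nM in the dispensed reagent) was pre-reduced with 400 uM NADPH for 5 min at room temperature, then incubated with compound for 15 min. After 400 uM selenite was added, NADPH fluorescence (Ex 340/Em 450 nm) was followed for 8 min.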
BRCA1 expr up = qHTS Assay to Identify Small Molecule Activators of BRCA1 Expression. 380,000 tested, 1.1% active. MCF7-BRCA1-FFLuc reporter, luminescence, 48 h; response scale: scaled: vehicle 0%, 10 µM genistein 100%. AID 624202, 2012. Potency, µM (titrated, usually from 46.1 µM), hits mostly activators; note: nearly all actives have a fitted effect of over 80% in size
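Luminescence from a BRCA1-driven firefly luciferase in MCF7 cells was read after 48 h compound exposure at 37 C. Data normalized against DMSO and a 10microM genistein activation control, then curve-fitted across the titration.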
Hits are given with their value; [ ] = dose if it differs, or a comment. Unless noted, calls come from the whole dose curve; as a rule, active = well fitted curve in the direction sought with a large enough effect; inconclusive = small, poorly fitted or top-dose-only effect, or another doubt; inactive = no such curve, though single readings can be large; an effect the other way counts as inactive or inconclusive.

For COCCN1CCN(C(=O)c2ccc3oc(CCCc4ccccc4)nc3c2)CC1 the results were TrxR1 substrate inactive, mIDH1 inhibitor inactive, Giardia killer inactive, IL2 activator inactive, rTrxR1 inhibitor inactive and BRCA1 expr up 12.6µM.
`COCc1ccc(C(=O)N2CCCC(CNC(=O)c3ccc(F)cc3)C2)o1` (stereo not given) gave TrxR1 substrate inactive, mIDH1 inhibitor inactive, Giardia killer inactive, IL2 activator inactive, rTrxR1 inhibitor 35.5µM and BRCA1 expr up inactive.
COc1ccccc1CNC(=O)CN1C(=O)c2cccnc2Oc2ccccc21 was read as TrxR1 substrate inactive and rTrxR1 inhibitor inactive.
COc1ccc(S(=O)(=O)Nc2cc(-c3cn4cccc(C)c4n3)ccc2C)cc1C was read as TrxR1 substrate inactive, mIDH1 inhibitor inactive and rTrxR1 inhibitor inactive.
Screening Clc1ccc(-c2ccc(CNCC3CCCO3)o2)cc1 (stereo not given) returned TrxR1 substrate inactive, mIDH1 inhibitor inactive, Giardia killer inactive, IL2 activator inactive, rTrxR1 inhibitor inactive and BRCA1 expr up 10µM.
For CC1CCn2c(nc3cc(C(=O)NCc4ccc(OC(C)C)cc4)ccc32)C1 (stereo not given) the results were TrxR1 substrate inactive, mIDH1 inhibitor inactive and rTrxR1 inhibitor inactive.
`O=C(/C=C/c1cccs1)Nc1nc(-c2ccccc2)cs1` gave TrxR1 substrate inactive, mIDH1 inhibitor inactive, Giardia killer inactive, IL2 activator inactive, rTrxR1 inhibitor inactive and BRCA1 expr up inactive.
`Cc1cccc(Cn2cnc3c(cnn3C(C)(C)C)c2=O)c1F` gave TrxR1 substrate inactive and rTrxR1 inhibitor inactive.
For Nc1nc2c(C(=O)N3CCOCC3)nnn2c2ccccc12 the results were TrxR1 substrate inactive[11.4 µM], mIDH1 inhibitor inactive, Giardia killer inactive, IL2 activator inactive, rTrxR1 inhibitor inactive and BRCA1 expr up 2.82µM.
Screening COc1cc(/C=C(/C(=O)c2cccs2)c2nc3ccccc3[nH]2)ccc1O returned TrxR1 substrate inactive, mIDH1 inhibitor inactive, Giardia killer inactive, IL2 activator inactive, rTrxR1 inhibitor 14µM and BRCA1 expr up inactive.
O=S(=O)(c1ccc(Cl)cc1)N1CCN(c2nc(-c3ccc(F)cc3)nc3cc(Cl)ccc23)CC1 was read as TrxR1 substrate inactive, Giardia killer inactive, rTrxR1 inhibitor inactive and BRCA1 expr up inactive.
Cc1ccccc1OCC(=O)Nc1ccc2c(c1)Cc1ccccc1-2 was read as TrxR1 substrate inactive, mIDH1 inhibitor inactive, Giardia killer inactive, IL2 activator inactive, rTrxR1 inhibitor inactive and BRCA1 expr up inconclusive.
`Cc1ncoc1C(=O)Nc1ncc([N+](=O)[O-])s1` gave TrxR1 substrate inactive, mIDH1 inhibitor inactive, Giardia killer -86.9, IL2 activator inactive, rTrxR1 inhibitor inactive and BRCA1 expr up inactive.
Screening Cc1cc(NC(=O)c2ccccc2)ncc1NC(=O)c1cccs1 returned TrxR1 substrate inactive, mIDH1 inhibitor inactive, Giardia killer inactive, IL2 activator inactive, rTrxR1 inhibitor inactive and BRCA1 expr up 7.94µM.
`CCCC(=O)N1CCN(c2ccc(NC(=O)c3ccc([N+](=O)[O-])o3)cc2Cl)CC1` gave TrxR1 substrate inactive, mIDH1 inhibitor inactive, Giardia killer -82, IL2 activator inactive, rTrxR1 inhibitor inactive and BRCA1 expr up inactive.
Nc1c(-c2nc(-c3ccc(Cl)cc3)cs2)c2ccccn2c1C(=O)c1ccc2c(c1)OCO2 was read as TrxR1 substrate inactive and rTrxR1 inhibitor inactive.
`COc1ccc(C(C[N+](=O)[O-])c2c(-c3ccccc3)cc3ccccn23)cc1` (stereo not given) gave TrxR1 substrate inactive, mIDH1 inhibitor inactive, Giardia killer inactive, IL2 activator inactive, rTrxR1 inhibitor inconclusive and BRCA1 expr up inactive.
For Cc1ccc(S(=O)(=O)c2c(Nc3cc(F)ccc3F)sc(C(=O)c3ccc(F)cc3)c2N)cc1 the results were TrxR1 substrate inactive, mIDH1 inhibitor inactive, rTrxR1 inhibitor inactive and BRCA1 expr up inactive.
Screening CC(C)(C)[C@H]1CCC(=O)N(CCSc2ccc(Br)cc2)CC1 returned TrxR1 substrate inactive and rTrxR1 inhibitor inactive.
C#CCN1C(=O)S/C(=C\c2ccc(N3CCOCC3)cc2C)C1=O was read as TrxR1 substrate inactive, mIDH1 inhibitor inactive, Giardia killer inactive, IL2 activator 202.7, rTrxR1 inhibitor inactive and BRCA1 expr up inactive.
`Cc1nc(CNC(=O)CC2C(=O)NCCN2Cc2ccoc2)nc2c1CCCC2` (stereo not given) gave TrxR1 substrate inactive, mIDH1 inhibitor inactive, Giardia killer inactive, IL2 activator inactive, rTrxR1 inhibitor 50µM and BRCA1 expr up inactive.
For N#C/C(=C\c1ccc(OCc2ccc(F)cc2)cc1)C(=O)Nc1cccc(C(=O)O)c1 the results were TrxR1 substrate inactive, mIDH1 inhibitor inactive, Giardia killer inactive, IL2 activator inactive, rTrxR1 inhibitor inactive and BRCA1 expr up 11µM.
Screening CCCCn1c(C2CC(=O)N(c3ccc(OCC)cc3)C2)nc2ccccc21 (stereo not given) returned TrxR1 substrate inactive, mIDH1 inhibitor inactive and rTrxR1 inhibitor inactive.
Screening CSc1c(C#N)c(N)nc2sc(C(=O)c3ccccc3)c(N)c12 returned TrxR1 substrate inactive, mIDH1 inhibitor inactive, Giardia killer inactive, IL2 activator 275.0, rTrxR1 inhibitor inactive and BRCA1 expr up inactive.
For CC(C)c1ccc(NC(=O)c2cc(S(=O)(=O)NCc3ccccc3Cl)ccc2F)cc1 the results were TrxR1 substrate inactive, mIDH1 inhibitor inactive and rTrxR1 inhibitor inactive.
Screening CCOc1ccc(CCNC(=O)c2ccc(-c3nc(COc4ccc(C)cc4)c(C)o3)cc2)cc1 returned TrxR1 substrate inactive, mIDH1 inhibitor inactive and rTrxR1 inhibitor inactive.
For Cc1ccc(NCCC(=O)c2cccs2)cc1Cl the results were TrxR1 substrate inactive, mIDH1 inhibitor inactive, Giardia killer inactive, IL2 activator inactive, rTrxR1 inhibitor inconclusive and BRCA1 expr up inactive.
O=C(Oc1ccc(-c2cnc3ccccc3n2)cc1)c1cc([N+](=O)[O-])ccc1Cl was read as TrxR1 substrate inactive, mIDH1 inhibitor inactive, Giardia killer inactive, IL2 activator inactive, rTrxR1 inhibitor inactive and BRCA1 expr up inconclusive.
